The list is not random: actives were taken first. Their share in the collection is about 9.3%.
HCV inhibitor: inhibitors of hepatitis C virus infection; Huh7.5.1 HCVcc-Cre infection, luciferase reporter, 44 h; Potency, µM (doses to about 41.8 µM), for the others: top-dose activity change, negative = inhibition, usual class: inhibitors; 340,000 compounds, 3.4% hits; note: potency is the fitted concentration of half-maximal effect
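Cells seeded at 1,000/well and cultured 4 h, then compounds added followed by HCVcc-Cre virus (~0.5 moi). After 44 h further culture, luciferase substrate was added, plates held 15 min at room temperature, and luminescence read for 15 sec.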
Vaccinia Venus: vaccinia inhibition (Venus reporter). Vaccinia virus Venus reporter expression, fluorescence. Potency, µM (series often up to 36.5 µM), for inactives: top-dose activity change, negative = inhibition, hits mostly inhibitors. 330,000 compounds, 0.46% hits; calls by dose curve; tested in A549 cells; note: potency is the fitted concentration of half-maximal effect; nearly all actives have a fitted effect of over 30% in size
Sm TGR inh: blocks Schistosoma mansoni thioredoxin glutathione reductase; Q962Y6; purified TGR, DTNB reduction, TNB absorbance 405 nm; Potency, µM (series often up to 114 µM), for the others: at the top dose activity change, negative = inhibition, hits mostly inhibitors; 360,000 compounds, 3% hits; note: potency is the fitted concentration of half-maximal effect; nearly all actives have a fitted effect of over 60% in size
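Kinetic colorimetric format: TGR-catalysed, NADPH-driven DTNB reduction monitored via TNB absorbance. Enzyme dispensed at 20 nM; compound exposure 15 min at room temperature before reaction start.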
Vaccinia mCherry: inhibitors of vaccinia virus infection (mCherry reporter signal). Vaccinia virus mCherry reporter infection, fluorescence. Potency, µM (titrated, usually from 36.5 µM), for inactives: at the highest dose activity change, negative = inhibition, hits mostly inhibitors. 310,000 compounds, 0.63% hits; calls by dose curve; tested in A549 cells; note: potency is the fitted concentration of half-maximal effect; nearly all actives have a fitted effect of over 35% in size
HCMV antiviral: inhibitors of human cytomegalovirus. 410,000 compounds, 4.5% hits. HFF cells, HCMV-luciferase reporter, 72 h; active compounds read low. activity change, negative = inhibition, % at 57.5 µM; in the data active = activity change below about -60%; inconclusive = no clear call, values can overlap the other calls; inactive = above about -39%
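Luciferase read-out from HCMV-luciferase-infected HFFs (MOI 1 PFU/cell) 72 h post infection at 37C; compounds added after 16 h cell attachment; activity normalized between buffer-only basal and Salinomycin (10uM) inhibitor controls.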
FMDV inh: blocks foot and mouth disease virus. FMDV antiviral cell-based qHTS. Potency, µM (doses to about 57.9 µM), for the others: at the highest dose activity change, negative = inhibition, most hits filed as inhibitors. 410,000 compounds, 1.2% hits. AID 1159524; calls by dose curve; tested in HEK293T cells; note: read-out not given here; potency is the fitted concentration of half-maximal effect; nearly all actives have a fitted effect of over 45% in size
Active calls of the source: *. Unless noted, calls come from the whole dose curve; as a rule, active = well fitted curve in the direction sought with a large enough effect; inconclusive = small, poorly fitted or top-dose-only effect, or another doubt; inactive = no such curve, though single readings can be large; an effect the other way counts as inactive or inconclusive. % is set by controls: 0 for no effect and ±100 for the full control effect.

Screening COc1ccc(OC)c(C2C3=C(COC3=O)Nc3cc4c(cc32)OCO4)c1 (stereo unspecified) returned HCV inhibitor -7%, Sm TGR inh -22%, HCMV antiviral -84* and FMDV inh -22%.
`Cc1cccc(CSc2nnc(-c3ccco3)n2C)c1` gave HCV inhibitor 5%, Sm TGR inh 0%, HCMV antiviral -6 and FMDV inh 0%.
`Fc1ccc(Nc2ncnc3sc4c(c23)CCC4)cc1` gave HCV inhibitor 3.2µM*, Sm TGR inh 3%, HCMV antiviral inconclusive and FMDV inh -24%.
For COc1ccccc1COC(=O)CN1C(=O)NC2(CCCCC2C)C1=O (stereo unspecified) the results were HCV inhibitor 13%, Vaccinia Venus -4%, Sm TGR inh -1%, Vaccinia mCherry -7%, HCMV antiviral -36 and FMDV inh -13%.
Screening COC(=O)N1C(=O)[C@](Cc2ccccc2)(c2ccccc2)N1C(=O)OC returned HCV inhibitor 16%, Vaccinia Venus 10µM*, Sm TGR inh 3.5µM*, Vaccinia mCherry 13µM*, HCMV antiviral 4 and FMDV inh inconclusive.
For CCC/C(=N/Nc1ccc(Cl)cc1)c1cnnc(-c2ccccc2)n1 the results were HCV inhibitor 14µM* and FMDV inh -11%.
Screening COc1ccc(CN2CCN(CC(O)Cn3c4ccccc4c4ccccc43)CC2)cc1 (stereo unspecified) returned HCV inhibitor 11µM*, Sm TGR inh 9%, HCMV antiviral -11 and FMDV inh inconclusive.
Screening CC(=O)OCC1=C(C(=O)O)N2C(=O)C(NC(=O)c3ccc(COc4cccc(Cl)c4Cl)o3)C2SC1 (stereo unspecified) returned HCV inhibitor 5%, Vaccinia Venus -10%, Sm TGR inh 20µM*, Vaccinia mCherry inactive, HCMV antiviral 9 and FMDV inh 2%.
For Cc1cnc(CNc2nc(-c3ccc(N(C)C)cc3)nc3ccccc23)cn1 the results were Vaccinia Venus inconclusive, Vaccinia mCherry 11µM* and FMDV inh 39%.
